This is an account of results in PubChem BioAssay.

Experiment [1] can be described thus: small molecules captured by biotinylated probe aFSTL3 – biochemical, small-molecule microarray, fluorescence 635/667, stem cell growth factor project, primary screen (AID 1064).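 Note: measures binding of the biotinylated anti-FSTL3 antibody to printed compounds.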 The settings on record: higher = more signal.
The nature of experiment [2]: binders from COS7 lysate, DM2A8 probe, primary screen, torsin A project, cell lysate, small-molecule microarray, fluorescence 635/667 (AID 1065). As to conditions: higher = more signal, COS7 lysate expressing mutant human TOR1A.
The nature of experiment [3]: small molecules captured by biotinylated probe aFGF2 – biochemical, small-molecule microarray, fluorescence 635/667, stem cell growth factor project, primary screen (AID 1067).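 Note: measures binding of biotinylated aFGF2 protein to printed compounds on slides; z-score merges feature fluorescence and signal-to-noise across triplicate slides.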 The settings on record: higher = more signal.
Experiment [4] is described as follows: small molecules captured by biotinylated probe aFGF10 – biochemical, small-molecule microarray, fluorescence 635/667, stem cell growth factor project, primary screen (AID 1071).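 Note: score merges 667 nm spot intensity and signal to noise from triplicate slides.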 The settings on record: higher = more signal.
Experiment [5] deals with Neurogenic locus notch homolog protein 2 (Homo sapiens) (UniProt Q04721). Put plainly: small molecules binding Notch2 protein – biochemical, small-molecule microarray, 635 nm fluorescence, stem cell growth factors, primary screen (AID 1073). As to conditions: higher = more signal.
Experiment [6] addresses Pro-neuregulin-1, membrane-bound isoform (Homo sapiens) (UniProt Q02297). Nature of the experiment: small molecules binding neuregulin-1 protein – biochemical, small-molecule microarray, fluorescence 635/667, psychiatric disease protein project, primary screen (AID 1075).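 Note: score combines 667 nm spot fluorescence with signal to noise.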 As to conditions: NRG1 binding, 635 nm fluorescence, higher = more signal.
For experiment [7], the system named is Neuregulin-1 EGF-like domain. Nature of the experiment: small molecules binding NRG1 EGF domain – biochemical, small-molecule microarray, 635 nm fluorescence, primary screen (AID 1081).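 Note: binding of the protein to compounds printed on small-molecule microarray slides.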 As to conditions: higher = more signal.
Experiment [8] in a line: FRG1 expression reporter modulators in myotubes – cell-based, C2C12 myotubes, firefly/Renilla luciferase, luminescence, FRG1 inhibition for FSHD, primary screen (AID 1084). As to conditions: FRG1 promoter luciferase, higher = more signal, called active from +8 up or from −8 down.
The nature of experiment [9]: small molecules captured by biotinylated probe aFST – biochemical, small-molecule microarray, fluorescence 635/667, stem cell growth factor project, primary screen (AID 1086).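 Note: score merges 667 nm fluorescence with signal-to-noise of each printed compound spot.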 The settings on record: higher = more signal.
Experiment [10] in a line: binders of probe aHhip on microarray, primary screen, stem cell growth factor project, biochemical, small-molecule microarray, fluorescence 635/667 (AID 1087).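 Note: score merges spot fluorescence at 667nm with spot signal to noise ratio.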 As to conditions: higher = more signal.
Experiment [11] concerns PRMT1 (protein arginine N-methyltransferase 1). Put plainly: small molecules binding arginine methyltransferase PRMT1 – biochemical, small-molecule microarray, 635 nm fluorescence, primary screen (AID 1088).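 Note: binding of Prmt1 protein to compounds spotted on small-molecule microarray slides.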 As to conditions: higher = more signal.
Experiment [12] can be described thus: growth effects on S. cerevisiae YJM789 – YJM789 clinical isolate, OD600, 24 h, basal, primary screen (AID 1089).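 Note: growth of clinical yeast isolate S. cerevisiae YJM 789 seeded 1000 cells per well; test concentration not given here.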 As to conditions: higher = more signal, called active from +8 up or from −8 down.
A short description of experiment [13]: S. pombe growth modifiers, basal conditions – strain 972, OD600, 24 h, no modulator, primary screen (AID 1090).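 Note: basal condition with compound alone and no growth modifier present; test concentration not given here.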 As to conditions: S. pombe 972 growth, higher = more signal, called active from +8 up or from −8 down.
A short description of experiment [14]: budding yeast growth modifiers under rapamycin – strain BY4716, OD600, 96 h, primary screen (AID 1091). Note: test concentration not given here. The settings on record: S. cerevisiae BY4716 + rapamycin, higher = more signal, called active from +8 up or from −8 down.
In experiment [15] the target is Torsin-1A-interacting protein 2 (Homo sapiens) (UniProt Q8NFQ8). Put plainly: small molecules binding lysate-expressed LULL1 – cell lysate, human LULL1 lysate, 635/667 nm fluorescence, primary screen (AID 1092).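 Note: probe is lysate of COS7 cells overexpressing human LULL1; score merges per-feature 667 nm fluorescence with signal-to-noise.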 As to conditions: small-molecule microarray, hLULL1 lysate binding, 635 nm fluorescence; higher = more signal.
Torsin-1A-interacting protein 2 (Homo sapiens), sequence (Q8NFQ8 whole entry, looked up): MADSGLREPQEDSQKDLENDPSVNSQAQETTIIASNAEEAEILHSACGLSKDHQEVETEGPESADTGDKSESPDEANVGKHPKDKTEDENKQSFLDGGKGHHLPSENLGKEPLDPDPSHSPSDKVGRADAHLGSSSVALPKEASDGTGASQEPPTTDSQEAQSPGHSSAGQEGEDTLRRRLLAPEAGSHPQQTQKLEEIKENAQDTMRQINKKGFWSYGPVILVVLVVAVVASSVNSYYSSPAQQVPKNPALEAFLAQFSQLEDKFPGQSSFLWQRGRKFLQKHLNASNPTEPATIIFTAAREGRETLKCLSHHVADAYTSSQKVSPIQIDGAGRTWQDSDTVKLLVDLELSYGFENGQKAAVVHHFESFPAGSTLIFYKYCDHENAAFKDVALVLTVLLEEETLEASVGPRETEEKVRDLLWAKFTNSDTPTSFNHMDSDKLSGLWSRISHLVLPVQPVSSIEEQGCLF
The nature of experiment [16]: optical density change of DRC41 E. coli – strain DRC41, OD650, 24 h, E. coli filamentation project, primary screen (AID 1093).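 Note: MC1000 strain lacking acrAB efflux and sulA so SOS filamentation is blocked; test concentration not given here.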 The settings on record: E. coli DRC41 growth, higher = more signal, called active from +8 up or from −8 down.
A short description of experiment [17]: probe aLefty2 binding to arrayed compounds – biochemical, biotinylated probe, 635/667 nm fluorescence, primary screen (AID 1094).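 Note: score merges spot fluorescence near 667 nm with spot signal-to-noise ratio.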 As to conditions: small-molecule microarray, higher = more signal.
Experiment [18] concerns Noggin (protein binding on small-molecule microarray). Nature of the experiment: small molecules binding Noggin protein – biochemical, 635/667 nm fluorescence, primary screen (AID 1095).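 Note: score merges 667 nm feature fluorescence with signal to noise over triplicate slides.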 As to conditions: 635 nm fluorescence, higher = more signal.
Experiment [19] concerns the target Neurogenic locus notch homolog protein 3 (Homo sapiens) (UniProt Q9UM47). Put plainly: small molecules binding NOTCH3 protein – biochemical, 635/667 nm fluorescence, primary screen (AID 1096). The settings on record: small-molecule microarray, 635 nm fluorescence, higher = more signal.
Experiment [20] is described as follows: probe aEGFR binding to arrayed compounds – biochemical, biotinylated probe, 635/667 nm fluorescence, primary screen (AID 1097).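 Note: probe is a biotinylated anti-EGFR antibody binding compounds printed on slides; score combines fluorescence near 667 nm and signal to noise of each spot.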 As to conditions: small-molecule microarray, higher = more signal.

The structures appear in SMILES notation. Active and inactive are the calls of the source.

Neurogenic locus notch homolog protein 3 (Homo sapiens), sequence (Q9UM47 whole entry, looked up): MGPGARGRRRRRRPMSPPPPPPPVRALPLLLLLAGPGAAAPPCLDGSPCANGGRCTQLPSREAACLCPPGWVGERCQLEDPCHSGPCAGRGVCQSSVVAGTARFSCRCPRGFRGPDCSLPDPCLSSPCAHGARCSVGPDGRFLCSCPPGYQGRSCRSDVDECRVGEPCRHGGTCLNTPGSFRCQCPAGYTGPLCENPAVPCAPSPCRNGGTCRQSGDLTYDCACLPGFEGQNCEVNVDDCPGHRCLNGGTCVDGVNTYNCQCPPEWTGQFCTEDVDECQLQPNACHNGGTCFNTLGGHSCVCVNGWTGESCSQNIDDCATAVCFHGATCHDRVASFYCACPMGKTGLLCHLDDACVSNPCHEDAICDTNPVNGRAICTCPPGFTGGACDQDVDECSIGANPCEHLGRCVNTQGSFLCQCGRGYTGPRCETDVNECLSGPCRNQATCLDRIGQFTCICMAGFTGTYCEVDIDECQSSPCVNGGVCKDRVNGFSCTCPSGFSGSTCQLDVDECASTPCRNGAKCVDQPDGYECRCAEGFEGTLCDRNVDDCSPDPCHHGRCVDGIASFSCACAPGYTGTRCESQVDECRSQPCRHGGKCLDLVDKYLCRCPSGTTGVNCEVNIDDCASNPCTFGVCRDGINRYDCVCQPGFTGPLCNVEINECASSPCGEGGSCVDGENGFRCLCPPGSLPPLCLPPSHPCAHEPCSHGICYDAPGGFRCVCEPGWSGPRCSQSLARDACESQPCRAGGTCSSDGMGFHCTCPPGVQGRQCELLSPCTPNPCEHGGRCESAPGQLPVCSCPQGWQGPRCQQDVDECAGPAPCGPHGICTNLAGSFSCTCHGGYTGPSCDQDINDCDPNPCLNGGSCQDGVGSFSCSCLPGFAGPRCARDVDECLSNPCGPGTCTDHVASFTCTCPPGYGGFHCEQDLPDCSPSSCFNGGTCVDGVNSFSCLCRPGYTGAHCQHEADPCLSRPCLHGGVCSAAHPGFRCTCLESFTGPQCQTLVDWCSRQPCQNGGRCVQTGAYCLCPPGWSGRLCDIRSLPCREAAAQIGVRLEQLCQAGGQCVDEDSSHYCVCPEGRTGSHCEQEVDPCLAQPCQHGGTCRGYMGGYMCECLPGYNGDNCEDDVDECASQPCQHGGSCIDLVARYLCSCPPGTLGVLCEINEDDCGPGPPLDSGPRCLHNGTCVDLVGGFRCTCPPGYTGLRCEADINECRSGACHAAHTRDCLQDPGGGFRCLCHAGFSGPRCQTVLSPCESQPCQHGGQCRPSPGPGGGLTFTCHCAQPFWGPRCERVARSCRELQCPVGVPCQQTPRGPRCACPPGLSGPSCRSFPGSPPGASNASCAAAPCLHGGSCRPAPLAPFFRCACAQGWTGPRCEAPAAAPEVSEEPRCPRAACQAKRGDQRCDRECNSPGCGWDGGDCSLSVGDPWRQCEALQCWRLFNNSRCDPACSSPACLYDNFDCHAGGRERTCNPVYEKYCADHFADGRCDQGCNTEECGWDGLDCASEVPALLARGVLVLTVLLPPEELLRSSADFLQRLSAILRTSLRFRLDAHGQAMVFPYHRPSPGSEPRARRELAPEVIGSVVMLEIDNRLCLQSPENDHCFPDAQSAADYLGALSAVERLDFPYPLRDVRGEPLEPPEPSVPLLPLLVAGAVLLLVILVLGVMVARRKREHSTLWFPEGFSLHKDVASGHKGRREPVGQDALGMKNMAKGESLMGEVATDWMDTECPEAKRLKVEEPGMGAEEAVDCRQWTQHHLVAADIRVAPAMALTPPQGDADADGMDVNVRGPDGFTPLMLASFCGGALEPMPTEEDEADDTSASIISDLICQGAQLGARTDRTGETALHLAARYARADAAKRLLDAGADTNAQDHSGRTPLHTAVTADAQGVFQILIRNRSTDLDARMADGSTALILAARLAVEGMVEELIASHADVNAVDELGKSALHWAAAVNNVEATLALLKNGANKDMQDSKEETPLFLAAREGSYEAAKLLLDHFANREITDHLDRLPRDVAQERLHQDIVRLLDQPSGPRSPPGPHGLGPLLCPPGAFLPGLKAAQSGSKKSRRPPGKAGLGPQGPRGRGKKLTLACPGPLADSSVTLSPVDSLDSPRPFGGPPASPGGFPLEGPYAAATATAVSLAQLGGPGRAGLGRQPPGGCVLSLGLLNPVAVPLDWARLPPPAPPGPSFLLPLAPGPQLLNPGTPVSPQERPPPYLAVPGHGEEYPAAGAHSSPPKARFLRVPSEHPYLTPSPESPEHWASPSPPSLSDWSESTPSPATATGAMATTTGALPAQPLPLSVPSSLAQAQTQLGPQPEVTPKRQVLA
Pro-neuregulin-1, membrane-bound isoform (Homo sapiens), sequence (Q02297 whole entry, looked up, the tested form may be a part, canonical isoform): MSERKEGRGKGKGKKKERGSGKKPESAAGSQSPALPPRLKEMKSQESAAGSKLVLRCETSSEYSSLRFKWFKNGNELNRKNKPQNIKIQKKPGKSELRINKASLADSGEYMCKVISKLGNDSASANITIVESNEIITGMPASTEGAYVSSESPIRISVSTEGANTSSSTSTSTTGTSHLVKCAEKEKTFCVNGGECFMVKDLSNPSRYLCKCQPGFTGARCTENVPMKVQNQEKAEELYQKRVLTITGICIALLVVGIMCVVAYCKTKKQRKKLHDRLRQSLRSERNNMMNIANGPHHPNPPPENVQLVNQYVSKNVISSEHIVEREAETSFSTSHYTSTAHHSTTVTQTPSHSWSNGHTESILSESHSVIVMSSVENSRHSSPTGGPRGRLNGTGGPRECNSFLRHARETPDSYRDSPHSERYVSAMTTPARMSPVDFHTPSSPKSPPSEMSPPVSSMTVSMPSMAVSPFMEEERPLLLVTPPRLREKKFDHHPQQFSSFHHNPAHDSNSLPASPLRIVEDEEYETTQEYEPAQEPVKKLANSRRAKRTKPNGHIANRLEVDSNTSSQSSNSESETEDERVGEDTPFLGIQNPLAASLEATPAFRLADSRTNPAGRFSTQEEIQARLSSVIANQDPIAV

`CC(C)C[C@H]1NC(=O)[C@H](Cc2ccccc2)NC(=O)[C@@]23C(=O)N[C@@H](Cc4ccccc4)C2[C@H](C)[C@@]2(C)O[C@H]2C3/C=C/C/C=C\CNC1=O` (stereo not given in full): the composite z-score in [1] is -0.263; in [2] it was 0.919; in [3], -0.116; in experiment [4] it was 0.461; in experiment [5], 0.777; in experiment [6], 1.03. For the same molecule, the composite z-score in experiment [7] was 1.05; in [9] it was 0.089; in experiment [10], 0.0626; in [11] it was 1.21; in experiment [15] it was 1.46; in [17], -0.123. Further, the composite z-score in experiment [18] is 0.426; in experiment [19] it was 0.852; in experiment [20] it was -0.0968. The z-score in [8] was 2.48 (inactive); in experiment [12] it was -1.12 (inactive); in [13], -0.667 (inactive); in experiment [14], -0.302 (inactive); in experiment [16] it was -1.03 (inactive).
For the molecule `COC(=O)Cn1c(C(=O)N(C)C)cc2c1C[C@H]1CN(C(=O)c3ccccc3)[C@@](Cc3ccc(OC)cc3)(C(=O)OC)[C@@H]21`, the composite z-score in experiment [1] was 0.2; in [2], -0.195; in experiment [3], 0.347; in experiment [4], 1.25; in experiment [5], 1.19; in experiment [6], 2.13. Further, the composite z-score in [7] was determined as 1.18; in experiment [9], 0.513; in experiment [10], 0.0053; in experiment [11], 0.995; in experiment [15], 3.7; in experiment [17], 0.134. In addition, the composite z-score in [18] is 0.471; in experiment [19], 1.11; in experiment [20] it was -0.0476. Moreover, the z-score is 0.296 (inactive) in [8]; 0.211 (inactive) in experiment [12]; 0.833 (inactive) in experiment [13]; 0.493 (inactive) in experiment [14]; -0.692 (inactive) in [16].
For `COCCCNC(=O)[C@@H]1c2ccccc2C(=O)N(Cc2cc(C(F)(F)F)cc(C(F)(F)F)c2)[C@H]1c1ccc(CO)cc1`, the composite z-score is -0.468 in experiment [1]; 0.668 in [2]; -0.182 in experiment [3]; -0.568 in experiment [4]; -0.0254 in experiment [5]; 0.686 in [6]. Besides, the composite z-score was 0.887 in experiment [7]; 1.49 in [9]; -0.34 in experiment [10]; -0.217 in [11]; 0.928 in [15]; -0.164 in [17]. In addition, the composite z-score was -0.441 in experiment [18], -0.305 in experiment [19] and 0.45 in [20]. Also, the z-score is 0.309 (inactive) in experiment [8]; 0.109 (inactive) in experiment [12]; 0.144 (inactive) in experiment [13]; -0.405 (inactive) in experiment [14]; 0.329 (inactive) in [16].
`CN(C)CCCCNC(=O)[C@H]1C[C@H]2C(=O)NCC(=O)N2[C@H]1c1cccc(OCCO)c1`: the composite z-score in experiment [1] was -0.295; in [2], -0.0314; in [3], -0.155; in [4], -0.224; in experiment [5] it was -0.342; in experiment [6], 0.401. Further, the composite z-score in experiment [7] was 1.19; in [9] it was -0.324; in [10], -0.485; in [11], 0.826; in experiment [15], 1.6; in [17], -0.121. The composite z-score in experiment [18] is 0.938; in [19], 1.01; in experiment [20] it was -0.3. Further, the z-score was 0.836 (inactive) in experiment [8]; 0.259 (inactive) in experiment [12]; 1.06 (inactive) in experiment [13]; -0.431 (inactive) in experiment [14]; 0.52 (inactive) in experiment [16].
With `COc1ccc(CC[C@H](O)c2cccc(OCC(=O)OC(C)(C)C)c2)cc1`, the composite z-score in experiment [1] is -0.386; in experiment [2], 1.08; in experiment [3], 0.106; in experiment [4], 0.359; in [5], 0.966; in experiment [6], 0.576. Moreover, the composite z-score in experiment [7] stood at 0.977; in experiment [9], 0.736; in experiment [10], 0.136; in experiment [11], 1.55; in experiment [15] it was 2.12; in experiment [17], 0.165. The composite z-score in [18] was determined as 0.956; in experiment [19] it was 1.09; in experiment [20] it was 0.0656. In addition, the z-score in [8] was -0.0488 (inactive); in experiment [12], -2.98 (inactive); in experiment [13], -3.06 (inactive); in experiment [14], 28.1 (active); in [16], 0.362 (inactive).
